{
  "source": "PubChem BioAssay AID1259318",
  "about": "(Sanford-Burnham Center for Chemical Genomics, 2017)",
  "note": "Screen size: about 370,000 compounds; about 3,000 (0.81%) were called active.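 Rule for the calls: active = activity above about 14% (limit read from the data; passing the limit was not always enough); inactive = the rest.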 For the sample, actives were picked, then their nearest neighbours and some compounds at random.",
  "data": [
    {"target": "Nuclear receptor subfamily 1 group D member 1 (Homo sapiens) (UniProt P20393)", "sequence (P20393 whole entry, looked up)": "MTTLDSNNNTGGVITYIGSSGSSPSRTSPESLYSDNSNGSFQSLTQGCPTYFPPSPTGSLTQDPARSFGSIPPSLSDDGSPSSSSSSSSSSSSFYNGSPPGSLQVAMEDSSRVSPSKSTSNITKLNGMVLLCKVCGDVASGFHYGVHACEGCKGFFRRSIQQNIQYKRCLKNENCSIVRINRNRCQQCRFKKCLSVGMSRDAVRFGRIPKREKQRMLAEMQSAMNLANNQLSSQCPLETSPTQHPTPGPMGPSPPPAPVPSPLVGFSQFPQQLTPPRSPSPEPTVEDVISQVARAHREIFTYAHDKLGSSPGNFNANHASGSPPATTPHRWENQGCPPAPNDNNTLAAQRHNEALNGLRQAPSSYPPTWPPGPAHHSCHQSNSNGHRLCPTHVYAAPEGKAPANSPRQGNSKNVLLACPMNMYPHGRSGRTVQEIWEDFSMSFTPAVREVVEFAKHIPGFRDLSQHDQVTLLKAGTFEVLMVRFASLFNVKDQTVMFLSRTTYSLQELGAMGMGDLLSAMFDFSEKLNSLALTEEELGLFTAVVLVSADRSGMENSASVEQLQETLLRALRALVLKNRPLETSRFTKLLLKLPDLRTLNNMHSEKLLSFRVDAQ", "assay": "Rev-erbα–DNA interaction modulation – biochemical, FITC-DNA, fluorescence polarization, uHTS, primary screen (AID 1259318);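 note: 0% = DMSO wells with 35 nM protein and 100% = DMSO wells with 750 nM protein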", "conditions": "Rev-erbα–FITC-DNA binding, 90 min, at 10 µM, stronger effect = higher value", "values": [
      {"smiles": "O=C(O)CCCCC(=O)O", "activity": "-0.86% (inactive)"},
      {"smiles": "O=C(Nn1cnc2ccccc2c1=O)c1ccc(F)cc1Cl", "activity": "-3.38% (inactive)"},
      {"smiles": "COc1cccc(-c2cc(CNC(=O)[C@@H](Cc3ccccc3)NC(=O)[C@H]3O[C@@H](n4cnc(C(N)=O)n4)[C@H](O)[C@@H]3O)no2)c1", "activity": "3.31% (inactive)"},
      {"smiles": "Fc1ccc(CNc2nc3ccccc3n3nnnc23)cc1", "activity": "40.6% (active)"},
      {"smiles": "O=[N+]([O-])c1ccc(NCCCO)c(C(F)(F)F)c1", "activity": "-1.69% (inactive)"},
      {"smiles": "Cc1ccc(-c2noc(CCC(=O)Nc3ccccc3N3CCN(C)CC3)n2)cc1", "activity": "3.69% (inactive)"},
      {"smiles": "COc1ccc(NC(=O)CSc2ncnc3[nH]ncc23)cc1", "activity": "-0.29% (inactive)"},
      {"smiles": "CC(=O)Nc1sc2c(c1C(c1cccc(F)c1)N1CCN(CCO)CC1)CCCC2", "note": "(centres undefined)", "activity": "-4.11% (inactive)"},
      {"smiles": "COc1ccc(S(=O)(=O)N2CCOCC2)cc1NC(=O)CSc1ncnc2ccccc12", "activity": "-2.02% (inactive)"},
      {"smiles": "COc1cccc(-c2ccc(C#N)c(SCC(=O)NCCc3ccc(Cl)cc3)n2)c1", "activity": "29.2% (active)"},
      {"smiles": "O=C(CN1CCN(S(=O)(=O)c2ccc(F)cc2)CC1)NC1CC1", "activity": "6.03% (inactive)"},
      {"smiles": "CCc1ccc2c(c1)NC(=O)C2(C)Cc1ccc(OC(F)(F)F)cc1", "note": "(centres undefined)", "activity": "4.7% (inactive)"},
      {"smiles": "COc1ccc(-n2nc(C(=O)NCC(=O)Nc3cccc(C)n3)c3ccccc3c2=O)cc1", "activity": "29.5% (active)"},
      {"smiles": "COCc1c(C(=O)N/N=C/C2CC=CCC2)nnn1-c1nonc1N", "note": "(centres undefined)", "activity": "-3.01% (inactive)"},
      {"smiles": "N#Cc1c(-c2ccc(F)cc2)cc(C2CC2)nc1SCC(=O)c1cccs1", "activity": "174% (active)"},
      {"smiles": "COc1ccc(C(=O)CSc2nccc(=O)[nH]2)cc1", "activity": "2.06% (inactive)"},
      {"smiles": "CC(=O)c1cc2c(cc1NC(=O)Cn1nc(-c3ccc(F)cc3)ccc1=O)OCO2", "activity": "1.35% (inactive)"},
      {"smiles": "COc1ccc(CN(C(=O)CSc2nnc(-c3ccc(OC)c(OC)c3)o2)c2ccc(F)cc2)cc1", "activity": "4.8% (inactive)"},
      {"smiles": "Cc1ccc(N=C2NC(=O)c3cccc([N+](=O)[O-])c32)cc1", "activity": "-0.93% (inactive)"},
      {"smiles": "Cc1cc(Br)ccc1NC(=O)c1sc2ncn(CC(=O)N3CCN(c4ccccn4)CC3)c(=O)c2c1C", "activity": "58.2% (active)"},
      {"smiles": "Cc1ccc(-c2ccc(CN3C(C)C(=O)N(Cc4cn(CCC5OCCCO5)nn4)CCS3(=O)=O)cc2)cc1", "note": "(centres undefined)", "activity": "1.81% (inactive)"},
      {"smiles": "CN1/C(=C\\C=C2\\N=C(c3ccc(F)cc3)OC2=O)C(C)(C)c2ccccc21", "activity": "36.5% (active)"},
      {"smiles": "CCN(CC)CCCC(C)Nc1ccnc2cc(Cl)ccc12", "note": "(centres undefined)", "activity": "-0.22% (inactive)"},
      {"smiles": "CCOC(=O)C1=C(c2ccccc2)O/C(=C(/C(=O)OC)C(F)(F)F)S1", "activity": "23.2% (active)"},
      {"smiles": "Cc1ccc(C)c2c1cc(C)c1nnc(SCC(=O)Nc3cccc(C(=O)O)c3)n12", "activity": "-2.26% (inactive)"},
      {"smiles": "CCOc1ccc(C2NC(=S)NC3=C2CCc2ccccc23)cc1", "note": "(centres undefined)", "activity": "7.82% (inactive)"},
      {"smiles": "COc1ccc(S(=O)(=O)N(C)CC(=O)NCCCN2CCOCC2)cc1Cl", "activity": "3.3% (inactive)"},
      {"smiles": "CCN1C(=O)/C(=C\\N2CCN(c3cccc(Cl)c3)CC2)SC1=S", "activity": "877% (active)"},
      {"smiles": "CC(=O)NCc1ccc(S(=O)(=O)NC2CCN(Cc3ccccc3)CC2)cc1", "activity": "-1.17% (inactive)"},
      {"smiles": "Cc1cc(NC(=O)COc2ccccc2C#N)no1", "activity": "5.64% (inactive)"},
      {"smiles": "Cc1ccc(N(C(=O)Cc2cccs2)C2C=CS(=O)(=O)C2)cc1Cl", "note": "(centres undefined)", "activity": "8.02% (inactive)"},
      {"smiles": "Cc1cc(Br)cn2c(Cc3cccc(F)c3)c(-c3cccc(Br)c3)nc12", "activity": "8.77% (inactive)"},
      {"smiles": "CCCn1c(SCC(=O)c2ccc3c(c2)OCCO3)nnc1C(C)C", "activity": "-3.34% (inactive)"},
      {"smiles": "C=CCn1c(=NC(=O)c2ccc(S(=O)(=O)N3CCCC3)cc2)sc2cc(NC(C)=O)ccc21", "activity": "51.5% (active)"},
      {"smiles": "COc1ccccc1OCCNCC(O)COc1cccc2[nH]c3ccccc3c12", "note": "(centres undefined)", "activity": "0.09% (inactive)"},
      {"smiles": "COC(=O)c1ccc(NC(=O)c2cc(Cl)ccc2OC)cc1", "activity": "46.1% (active)"},
      {"smiles": "O=C1CN(C(=O)COc2c(Cl)cccc2Cl)c2ccccc2N1", "activity": "-1.39% (inactive)"},
      {"smiles": "O=S1(=O)c2ccc(N3CCN(Cc4ccccc4F)CC3)cc2Oc2ccccc2CN1Cc1cn(Cc2ccc(Cl)cc2)nn1", "activity": "-0.02% (inactive)"},
      {"smiles": "CCN(CC)S(=O)(=O)c1cccc(NC(=O)c2ccc(S(=O)(=O)N3CCCC3)cc2)c1", "activity": "5.55% (inactive)"},
      {"smiles": "CCOC(=O)c1c(C)[nH]c(C(=O)NCCN2CCOCC2)c1C", "activity": "1.96% (inactive)"},
      {"smiles": "CS(=O)(=O)Nc1cccc(C2=NN(C(=O)c3cccc(F)c3)C(c3cccs3)C2)c1", "note": "(centres undefined)", "activity": "1.7% (inactive)"},
      {"smiles": "CCN(CC)S(=O)(=O)c1ccc(C(=O)N2CCN(C3=NS(=O)(=O)c4ccccc43)CC2)cc1", "activity": "-1.88% (inactive)"},
      {"smiles": "COc1ccc(S(=O)(=O)N2CCOCC2)cc1C(=O)Nc1nc2ccccc2s1", "activity": "46.8% (active)"},
      {"smiles": "CC1(C)CC2CC(C)(CN2c2ncnc3ccc(Br)cc23)C1", "note": "(centres undefined)", "activity": "20.4% (active)"},
      {"smiles": "COc1ccc(CCNC(=O)CCC(=O)NC2CCCCC2)cc1OC", "activity": "-2.47% (inactive)"},
      {"smiles": "O=C(COC(=O)c1cccc(Cl)c1)NC1CCCCCCC1", "activity": "-7.98% (inactive)"},
      {"smiles": "Cc1nn(CC#N)c(=O)n1N(C)c1ncc(C(F)(F)F)cc1Cl", "activity": "7.64% (inactive)"},
      {"smiles": "N#Cc1ccc(OCCCN2CCC(C(O)(c3ccccc3)c3ccccc3)CC2)c(F)c1", "activity": "2.99% (inactive)"},
      {"smiles": "CN(C(=O)CSc1nnc(-c2ccc(C(C)(C)C)cc2)n1C)C1CCS(=O)(=O)C1", "note": "(centres undefined)", "activity": "-0.03% (inactive)"},
      {"smiles": "CCOC(=O)Cn1c(=O)oc2cc(S(=O)(=O)NCC3CCCO3)ccc21", "note": "(centres undefined)", "activity": "-1.52% (inactive)"},
      {"smiles": "COc1ccc(O)c(C(=O)c2cnc3c(c2)c(-c2ccc(F)cc2)c(C#N)c(=O)n3C)c1", "activity": "-4.88% (inactive)"},
      {"smiles": "CCC1Nc2ncnc(N3CCN(c4ccccc4)CC3)c2N(Cc2ccc(Cl)cc2)C1=O", "note": "(centres undefined)", "activity": "-0.29% (inactive)"},
      {"smiles": "COc1ccc(-c2noc(CCCC(=O)NC3CCCC3)n2)cc1OC", "activity": "-0.42% (inactive)"},
      {"smiles": "Cc1c(Br)cc(C(=O)N2CCCCCC2)c(C)c1C", "activity": "-0.12% (inactive)"},
      {"smiles": "Fc1c(F)c(C(F)(F)F)c(F)c(F)c1N1CCN(c2ccc3nnc(C(F)(F)F)n3n2)CC1", "activity": "28.7% (active)"},
      {"smiles": "COCc1cc(C)nc(Nc2cc(C)ccc2C)c1C#N", "activity": "1.3% (inactive)"},
      {"smiles": "COCCSc1nnc(NC(=O)c2cc(OC)c(OC)cc2[N+](=O)[O-])s1", "activity": "7.5% (inactive)"},
      {"smiles": "CCOC(=O)C1CCN(C(=O)CN2C(=O)NC(C)(c3ccc4cc(OC)ccc4c3)C2=O)CC1", "note": "(centres undefined)", "activity": "-4.48% (inactive)"},
      {"smiles": "CCCc1nnc(NC(=O)CCC(=O)N2CCN(S(=O)(=O)c3ccc(OC)cc3)CC2)s1", "activity": "-2.83% (inactive)"},
      {"smiles": "CCc1ccc(S(=O)(=O)Nc2ccc(C)c(NS(C)(=O)=O)c2)cc1", "activity": "-7.94% (inactive)"},
      {"smiles": "CCC(=O)O[C@]1(C(=O)CCl)[C@@H](C)CC2C3CCC4=CC(=O)C=C[C@]4(C)[C@@]3(F)[C@@H](O)C[C@@]21C", "note": "(some centres undefined)", "activity": "0.94% (inactive)"},
      {"smiles": "Cc1nn(C)cc1N1C(=O)c2cccc3c(N)ccc(c23)C1=O", "activity": "153% (active)"},
      {"smiles": "Cc1cc(=O)oc(C)c1C(=O)NC1CC(C)(C)NC(C)(C)C1", "activity": "-3.78% (inactive)"},
      {"smiles": "CCn1c(=O)cc(SCC(=O)NCCC2=CCCCC2)c2ccccc21", "activity": "-0.99% (inactive)"}
    ]}
  ]
}
